NLRP3 yeast inh – NALP3 inhibition in yeast; Yeast reconstituted NLRP3/ASC/caspase-1, beta-gal luminescence, 24 h; inhibition, % at 10 µM; 330,000 tested, 0.39% active;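 active means inhibition of 50% or more; inactive means inhibition below 50%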;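 further: plate controls were induced DMSO wells for no effect and uninduced yeast grown without galactose for full effect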
tim23-1 inh – tim23-1 yeast growth inhibition; 330,000 tested, 1.3% active; inhibition, % at 20 µM; S. cerevisiae tim23-1 growth, BacTiter-Glo luminescence, 24 h;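 active means growth inhibition of the mutant yeast at or above 50%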;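 further: temperature-sensitive mutant grown at 25 °C; plate controls were DMSO-treated mutant yeast for no effect and medium wells lacking yeast for full effect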
TIM10 inh – TIM10 yeast growth inhibition; S. cerevisiae TIM10 strain growth, BacTiter-Glo luminescence, 24 h; 330,000 tested, 1.4% active; AID 463195; inhibition, % at 10 µM;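 active means inhibition of 40% or more at the single tested concentration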;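 further: wild-type TIM10 isogenic control strain grown at permissive 25 °C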
PfHsp90 set2 – reduces growth (ATP signal) of yeast expressing P. falciparum Hsp90; inhibition, % at 9.4 µM; 310,000 tested, 0.32% active; S. cerevisiae expressing PfHsp90, BacTiter-Glo ATP, 48 h; yeast lacking PDR1 and PDR3 efflux regulators;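 active means every replicate shows inhibition above about 80%, whatever the replicate mean, limit read from the data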;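 further: 0% = DMSO neutral controls and 100% = 20 µM radicicol positive controls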
SKKanGAS inh – SKKanGAS growth inhibition | S. pyogenes SKKanGAS, kanamycin growth, BacTiter-Glo, 6 h | inhibition, % at 7.5 µM | 300,000 tested, 1.3% active;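 active means mean replicate score, as percent of positive control median, at least 50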;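 further: strain carries kanamycin resistance gene driven by streptokinase promoter and grows in 40 µg/ml kanamycin; loss of luminescence reflects streptokinase promoter inhibition or plain growth inhibition; 0% = median of DMSO wells and 100% = positive control at its reference dose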
tim10-1 inh – inhibits growth of tim10-1 mutant yeast | 330,000 tested, 2.2% active | inhibition, % at 20 µM | S. cerevisiae tim10-1 ts strain growth, BacTiter-Glo, 24 h;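 active means inhibition of at least 40%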;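 further: mutant grown at 25 °C; 0% = DMSO wells with yeast and 100% = wells holding no yeast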
tim10-1 conf – confirmation of tim10-1 mutant yeast growth inhibitors; 7,400 tested, 56% active; shares compounds with tim10-1 inh; inhibition, % at 20 µM; S. cerevisiae tim10-1 ts strain growth, BacTiter-Glo, 24 h;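 active means inhibition of yeast growth at or above a set limit in either of two repeat tests at 20 µM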;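 further: tim10-1 mutant grown at permissive 25 °C to find synthetic lethal compounds; 0% = DMSO yeast wells and 100% = medium wells without yeast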
Active calls of the source: *; i = inactive; ? = inconclusive; . = not tested or not shown; ! = not confirmed by another sample. Rows were chosen to be rich in hits. Some 4.6% of all compounds tested hit in one or more screens of this group.

SMILES	NLRP3 yeast inh	tim23-1 inh	TIM10 inh	PfHsp90 set2	SKKanGAS inh	tim10-1 inh	tim10-1 conf
COc1ccc(C2CC(=O)c3cnc(Nc4cc(C)cc(C)c4)nc3C2)cc1 (stereo not drawn)	13	30	36	.	2	46*	27
COc1ccc(-n2c(CNc3ccc(C)cc3)nnc2SCc2ccccc2)cc1	0	48	26	20	7	43*	34*
COc1ccc(-c2cc(-c3ccccc3)c(C#N)c(S(C)=O)n2)cc1 (stereo not drawn)	2	34	24	5	-7	45*	30*
O=c1c(Cl)c(N2CCN(c3ccc(F)cc3)CC2)cnn1C12CC3CC(CC(C3)C1)C2	11	38	30	3	2	48*	29
COc1ccc(S(=O)(=O)N2CCN(C(=O)c3cccc(Cl)c3)CC2)cc1	16	41	20	2	-3	56*	27
CN(CCCNC(=O)CCC(=O)N1CCOc2ccc(Cl)cc21)Cc1ccccc1	15	-5	-3	18	-1	3	.
CCc1nn(C(C)C(=O)NC2CCCCCC2)c(=O)c2cc3occc3n12 (stereo not drawn)	-3	34	4	-12	-2	41*	-7
Cc1cc(C)n(-c2ccc(C(=O)N3CCN(S(=O)(=O)c4ccc(Cl)cc4)CC3)cc2)n1	23	15	5	13	.	21	.
OCCCn1c(C2CCCN2c2nc(-c3ccc(F)cc3)cs2)nc2cc(C(F)(F)F)ccc21 (stereo not drawn)	26	18	-36	.	33	5	.
Cc1sc2ncnc(N3CCCCC3C)c2c1C (stereo not drawn)	23	28	6	1	7	42*	22
Cc1ccc(-c2nc(-c3ccccn3)no2)cc1Cl	16	44	24	28	15	40*	15
COC(=O)C1=CN(C(C)c2ccccc2)C=C(C(=O)OC)C1c1cc(OC)c(OC)c(OC)c1 (stereo not drawn)	10	44	17	-21	-2	43*	21
CN(C(=O)c1cccc(NC(=O)Cc2cccc(NC(=O)C3CCCN(C(=O)CCc4ccccc4)C3)c2)c1)C1CCC1 (stereo not drawn)	.	.	.	-2	.	.	.
COc1ccc(Cl)cc1NC(=S)NCc1ccco1	2	35	20	.	3	55*	36*
CC(C)(C)C(=O)C(Cc1ccccc1Cl)n1cncn1 (stereo not drawn)	0	i	-40	?	10	-16	.
OC(c1cccc(OCc2ccccc2)c1)c1nnc(-c2ccccc2)o1 (stereo not drawn)	-5	17	16	-57	17	44*	28
CC1CCCC(NC(=O)C2CCN(S(=O)(=O)c3cnc[nH]3)CC2)C1C (stereo not drawn)	0	10	-7	2	3	18	.
COc1ccc(S(=O)(=O)N2CCC3(CC2)OCCN3S(=O)(=O)c2ccc(OC)cc2)cc1	1	7	12	.	1	-6	.
Cc1ccc(OC(C)C(=O)N=Nc2c(O)[nH]c3ccc([N+](=O)[O-])cc23)cc1 (stereo not drawn)	-2	-1	19	18	6	44*	15
CCN(CC(=O)Nc1c(F)cccc1F)C(=O)c1ccc2c(c1)OCO2	-4	4	-3	11	.	-5	.
Cc1ccc(C(=O)N2CCCC(c3ccc(Cl)cc3)=N2)cc1	23	29	4	-18	1	31	.
CC(C)c1ccc(NC(=S)N2CCN(S(=O)(=O)c3ccccc3)CC2)cc1	20	28	15	10	2	41*	27
COc1ccccc1-c1nc(C#N)c(N2CCc3ccccc3C2)o1	20	40	34	10	-5	40*	32*
COc1ccccc1-c1cc(-c2cc(Cl)ccc2O)n[nH]1	-12	17	11	.	14	20	.
Cc1ccc(S(=O)(=O)N2CCN(C(=O)CCn3cncn3)CC2)cc1	8	-7	-4	-9	26	-1	.
Clc1ccccc1CNc1ncnc2nc[nH]c12	22	18	-16	-11	-2	11	.
Cc1sc2nc(SCc3nc4ccccc4[nH]3)n(Cc3ccco3)c(=O)c2c1C	-8	46	29	6	24	52*	35*
